Experimental findings from PubChem BioAssay AID2284145 (EPA ToxCast) are described below.

Activity calls are given as the source filed them. The calls were made as follows: active = hit-call score of the fitted dose curve at least 0.9, where 1 is the maximum; inactive = score below 0.9.

The test deals with human Adrenoceptor beta1 Antagonism, ADRB1 (gene 153) (UniProt P08588). As to the kind of experiment: ERF_TW_GPCR_hADRB1: Eurofins (ERF) G Protein-Coupled Receptor (GPCR) Radioligand Binding LeadHunter Assay for human Adrenoceptor beta1 Antagonism. The procedure: ERF_TW_GPCR_hADRB1 is a biochemical, single-readout assay that uses extracted gene-proteins in a cell-free assay. Measurements were taken 2 hour after chemical dosing in a 96-well plate. See beta1 Human Adrenoceptor GPCR Binding (Antagonist Radioligand) Assay, Panlabs.ERF_TW_GPCR_hADRB1 is an assay component calculated from the ERF_TW_GPCR_hADRB1 assay. It is designed to measure radioligand binding using a type of binding reporter as detected by scintillation counting with radiometry technology.Data from the assay component ERF_TW_GPCR_hADRB1 was analyzed at the assay endpoint, ERF_TW_GPCR_hADRB1, in the positive analysis fitting direction relative to DMSO as the negative control and baseline of activity. Using a type of binding reporter, loss-of-signal activity can be used to understand changes in radioligand binding as they relate to gene ADRB1. To generalize the intended target to other relatable targets, this assay endpoint is annotated to the gpcr intended target family, where the subfamily is adrenoceptor.
human Adrenoceptor beta1 Antagonism, ADRB1 (gene 153), sequence (P08588 whole entry, looked up): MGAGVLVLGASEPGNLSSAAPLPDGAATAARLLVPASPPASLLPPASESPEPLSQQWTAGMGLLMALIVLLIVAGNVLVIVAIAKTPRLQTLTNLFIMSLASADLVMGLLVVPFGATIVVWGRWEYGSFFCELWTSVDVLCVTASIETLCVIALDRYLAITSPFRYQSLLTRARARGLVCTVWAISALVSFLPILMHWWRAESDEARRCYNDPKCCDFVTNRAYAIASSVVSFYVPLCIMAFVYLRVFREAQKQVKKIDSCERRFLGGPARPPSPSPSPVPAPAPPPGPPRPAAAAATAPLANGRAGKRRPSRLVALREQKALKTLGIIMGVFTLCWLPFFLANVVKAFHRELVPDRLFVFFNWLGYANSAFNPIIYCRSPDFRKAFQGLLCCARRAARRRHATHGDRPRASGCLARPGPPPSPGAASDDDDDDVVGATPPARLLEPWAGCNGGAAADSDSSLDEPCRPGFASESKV
Human recombinant adrenergic beta1 receptors expressed in HEK 293 cells are used in modified Tris-HCl buffer pH 7.4. A 25 ug aliquot is incubated with 0.03 nM [125I]Cyanopindolol for 120 minutes at 25C. […] Receptors are filtered and washed, the filters are then counted to determine [125I]Cyanopindolol specifically bound. […]
A word on the AC50: it is the midpoint of the concentration-response curve, whichever way the signal moves. Regarding `O=C(/C=C/c1ccc(O)cc1)CC(=O)/C=C/c1ccc(O)cc1`, the AC50 was 1130 nM (active).
